Inconclusive results are not listed. A number with no mark means an inactive call. Active and inactive are the calls of the source. Calls follow the shape of the dose curve; as a rule, active = well fitted cell-killing curve with a large enough effect in the repeat runs; inconclusive = weak or mixed curves, or effect the other way; inactive = no such curve, though single readings can be large or run the other way.
test: qHTS assay to identify small molecule agonists of the vitamin D receptor (VDR) signaling pathway - cell viability counter screen (AID 743224); conditions: VDR-bla HEK293T viability, CellTiter-Glo luminescence, 16 h; series mostly up to 62.6 µM; activity change, negative = cytotoxicity: at the top concentration; also: nearly all actives have a fitted effect of over 50% in size
Description: U.S. Tox21 Program National Center for Advancing Translational Sciences [NCATS] NIH Chemical Genomics Center [NCGC] U.S. Environmental Protection Agency [EPA] National Institutes of Environmental Health Sciences [NIEHS] National Toxicology Program [NTP] U.S. Food and Drug Administration [FDA] Tox21 Assay Overview: The vitamin D receptor (VDR), a member of nuclear hormone receptor superfamily, plays a critical role in calcium homeostasis and bone metabolism. It is also involved in cell differentiation and growth, and thrombogenicity. […] The cytotoxicity of the Tox21 compound library against the VDR-bla cell line was tested in parallel by measuring the cell viability using CellTiter-Glo assay (Promega, Madison, WI) in the same wells.
Tox21 Assay Protocol Summary: VDR-bla cells were dispensed at 2,000 cells/6 uL/well into black wall/clear-bottom 1536-well plates using a Multidrop Combi (Thermo Fisher Scientific, Waltham, MA) dispenser. After the assay plates were incubated at a 37C and 5% CO2 for 4 h, 23 nL of compounds dissolved in DMSO, positive controls or DMSO only was transferred to the assay plate by a Pintool station (Kalypsys, San Diego, CA). The plates were incubated at 37C and 5% CO2 for 16 h. After 1 uL of LiveBLAzerTM B/G FRET substrate was added using a Bioraptr Flying Reagent Dispenser (FRD) workstation (Beckman Coulter, Indianapolis, IN, USA), the plates were incubated at room temperature for 2 h, and fluorescence intensity was measured by an Envision plate reader (PerkinElmer, Shelton, CT). For cell viability readout that measures cytotoxicity, 3 ul/well of CellTiter-Glo reagent was added into the assay plates using a FRD. After 30 min incubation at room temperature, the luminescence intensity in the plates was measured using a ViewLux (PerkinElmer) plate reader.
% is scaled to controls: 0 for no effect and ±100 for the full control effect; potency is read from the fitted curve at half-maximal effect.

SMILES | Potency | activity change, negative = cytotoxicity
CCCCCCCC/C=C\CCCCCCCC(=O)N(CCO)CCO | 43.5 µM (active) | –
CCCCCN=C(N)N/N=C/c1c[nH]c2ccc(OC)cc12 | 29.8 µM (active) | –
CN(C/C=C/c1ccccc1)Cc1cccc2ccccc12 | 26.6 µM (active) | –
CC1=C(/C=C/C(C)=C/C=C/C(C)=C\C(=O)O)C(C)(C)CCC1 | – | -17.1%
O=C1OC(=O)c2cc(-c3ccc4c(c3)C(=O)OC4=O)ccc21 | 38.9 µM (active) | –
NCc1cccc(C2CCN(C(=O)c3ccc(C#Cc4ccccc4F)o3)CC2)c1 | 54.9 µM (active) | –
Clc1nc(C(Cl)(Cl)Cl)c(Cl)c(Cl)c1Cl | 49 µM (active) | –
SC1CCCCC1 | – | -18.2% [at 81.1 µM]
C=C1C(CCl)(CCl)C2(Cl)C(Cl)C(Cl)C1(Cl)C2(Cl)Cl (configuration not stated) | 21.6 µM (active) | –
CCCCC/C=C\C=C\C(=O)OCC | 40.5 µM (active) | –
CCCCCCCCCCCCCCCCC(C(=O)O)C(O)(CC(=O)O)C(=O)O (configuration not stated) | 26.6 µM (active) | –
Cc1ccc2nc(-c3ccc(N)cc3)sc2c1S(=O)(=O)O | – | -20.1%
CC(Cc1ccc(O)c(O)c1)C(C)Cc1ccc(O)c(O)c1 (configuration not stated) | – | -12.2%
O=C(Nc1ccccc1)c1cc(Cl)ccc1O | 12.3 µM (active) | –
Cc1cc(F)ccc1-c1cc(N2CC[C@@H](O)[C@H]2CO)ncc1N(C)C(=O)C(C)(C)c1cc(C(F)(F)F)cc(C(F)(F)F)c1 | 10.8 µM (active) | –
Cc1ccc(Cl)c(N)c1Cl | 38.9 µM (active) | –
CC(=O)[C@]1(O)Cc2c(O)c3c(c(O)c2[C@@H](O[C@H]2C[C@H](N)[C@H](O)[C@H](C)O2)C1)C(=O)c1ccccc1C3=O | – | -7.23%
c1ccc2occc2c1 | 49 µM (active) | –
Oc1ccc(Cl)cc1C1CCCC1 | – | -17.4%

SMILES | Potency | activity change, negative = cytotoxicity
c1ccc2cc3c4ccccc4c4ccccc4c3cc2c1 | – | 0.336% [at 81.1 µM]
CN[C@H]1CC[C@@H](c2ccc(Cl)c(Cl)c2)c2ccc(S(N)(=O)=O)cc21 | 17.4 µM (active) | –
CCOc1ccc([N+](=O)[O-])cc1 | 49.7 µM (active) | –
COc1cc(/C=C/C(=O)CC(=O)/C=C/c2ccc(O)c(OC)c2)ccc1O | 49.3 µM (active) | –
O=C1CCCCCCCCCCCCCC1 | – | -7.38%
Cc1cc(Br)ccc1NC(=O)CCl | 12.3 µM (active) | –
CN1CCN(c2ccccc2/C=C2\SCCN(c3ccc(Cl)c(Cl)c3)C2=O)CC1 | 38.9 µM (active) | –
CN(C[C@@H](CC[N+]12CCC(C3CCCCC3)(CC1)CC2)c1ccc(Cl)c(Cl)c1)C(=O)c1cc(C(F)(F)F)cc(C(F)(F)F)c1 | 17.4 µM (active) | –
S=C1NC=NC2N=CNC12 (configuration not stated) | 3.09 µM (active) | –
CN(C)CCOc1ccc(/C(=C(/CCCl)c2ccccc2)c2ccccc2)cc1 | 12.9 µM (active) | –
COc1cc([C@@H]2c3cc4c(cc3[C@@H](O[C@@H]3O[C@@H]5CO[C@@H](C)O[C@H]5[C@H](O)[C@H]3O)[C@H]3COC(=O)[C@H]23)OCO4)cc(OC)c1O | 21.6 µM (active) | –
C[C@H]1O[C@@H](O[C@H]2CC[C@@]3(C)[C@H](CC[C@@H]4[C@@H]3C[C@@H](O)[C@]3(C)[C@@H](C5=CC(=O)OC5)CC[C@]43O)C2)C[C@H](O)[C@@H]1O[C@H]1C[C@H](O)[C@H](O[C@H]2C[C@H](O)[C@H](O[C@@H]3O[C@H](CO)[C@@H](O)[C@H](O)[C@H]3O)[C@@H](C)O2)[C@@H](C)O1 | 0.298 µM (active) | –
CCCCCCCCCC[N+](C)(CCCCCCCCCC)CCC[Si](OC)(OC)OC | 6.92 µM (active) | –
N#Cc1nc(Cl)c(Cl)c(Cl)c1Cl | 11 µM (active) | –
CCCCCCCCCCCCN1CCCC1=O | 49 µM (active) | –
CCCCCCCCOC(=O)c1cc(O)c(O)c(O)c1 | 24.5 µM (active) | –
COc1c(Br)cc(Br)c(C)c1Br | – | -5.3%
CCCCCCCCCCCCCCCCCCNC(=O)OC1CCN(C(=O)OC[C@H](COC(=O)N(Cc2cccc[n+]2CC)C(=O)c2ccccc2OC)OC)CC1 | 26.6 µM (active) | –
